Rango dissoc inh: inhibition of RanGTP-driven Rango-importin beta dissociation | Biochemical FRET Rango-importin beta, RanGTP-induced dissociation | Potency, µM (top dose mostly 46.1 µM), for the others: top-dose activity change, negative = inhibition | O95149+P62826 | 340,000 compounds, 0.071% hits; calls by dose curve; further: % of control where 0% means no effect; nearly all actives have a fitted effect of over 45% in size
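Rango (0.1 uM)–importin beta (0.25 uM) complex; RanGTP-RCC1 trigger; 45 min RT; CFP/YFP FRET read.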
Nrf2 activator: Nrf2 pathway activation. Potency, µM (doses to about 46.1 µM), for the others: at the highest dose activation, most hits filed as activators. 410,000 compounds, 0.31% hits. AREc32 ARE-luciferase reporter (MCF7-derived line), luminescence, 24 h; further: % of control where 0% means no effect; nearly all actives have a fitted effect of over 65% in size
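ARE-driven firefly luciferase activity in AREc32 cells measured after a 24 hr compound exposure at 37 deg C, using Steady-Glo reagent and a 30 min room-temperature hold.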
A549 viability: A549 cytotoxicity, counter-screen for Nrf2 inhibitors | A549 ARE-Fluc cells, CellTiter-Fluor viability, 18-24 h | Potency, µM (titrated, usually from 46 µM), inactives show at the highest dose activity change, negative = cytotoxicity, usual class: inhibitors | 390,000 compounds, 0.16% hits | AID 504648; further: on the % scale 0 is the no-effect control and ±100 the full control effect
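A549 ARE_Fluc cells in 5% FBS OPTI-MEM were exposed to compounds in concentration-response for 18-24 h at 37 deg C. Viability was read by CellTiter-Fluor fluorescence (Ex 405/Em 525) after 30 min, before the luciferase read.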
Nrf2 inh: blocks Nrf2 signaling; Potency, µM (doses to about 46 µM), inactives show top-dose activity change, negative = inhibition, usual class: inhibitors; A549 ARE-Fluc reporter, luciferase luminescence, 18-24 h; 360,000 compounds, 2.1% hits; AID 504444; further: on the % scale 0 is the no-effect control and ±100 the full control effect; nearly all actives have a fitted effect of over 60% in size
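Cells were seeded and rested 2 h, then exposed to compounds for 18-24 h. CellTiter-Fluor was read first as a viability measure. BugLite was added 15 min before the final luminescent read of ARE-luciferase activity in A549 cells.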
Rango complex inh: inhibitors of Rango-importin beta complex formation. Rango CFP/YFP FRET sensor + importin beta, 45 min. Potency, µM (highest dose often 92.2 µM), for inactives: at the top dose inhibition of complex formation. 340,000 compounds, 0.031% hits; calls by dose curve;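 further: 0% = DMSO wells and 100% = buffer wells lacking importin beta; nearly all actives have a fitted effect of over 15% in size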
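FRET biosensor Rango (snurportin 1 IBB between N-terminal EYFP and C-terminal Cerulean), 50 nM in PBS/1 mM DTT/0.02% Tween-20/0.1% BSA, preincubated 5 min RT with compound; 0.125 microM importin beta added, 45 min RT, CFP/YFP FRET ratio read.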
The depositor's hits bear a star; [ ] = remark or other dose. A selection: hits, their analogues and other compounds. The true share with any hit is near 2.3%. Unless noted, the call rests on the fitted dose curve; in most records, active means well fitted curve in the direction sought with a large enough effect; inconclusive means small, poorly fitted or top-dose-only effect, or another doubt; inactive means no such curve, though single readings can be large; an effect the other way counts as inactive or inconclusive. Potency means the concentration at half of the fitted maximal effect.

Results for COc1cc(OC)c(-c2c3cc(O)c(=O)cc-3oc3cc(O)c(O)cc23)cc1OC ?
Rango dissoc inh: inconclusive; Nrf2 activator: -2%; A549 viability: 16µM*; Nrf2 inh: inconclusive; Rango complex inh: inconclusive

Results for Cc1cc(NC(=O)c2c(C)noc2C)no1 ?
Rango dissoc inh: 8%; Nrf2 activator: 0%; A549 viability: 0%; Nrf2 inh: 9%; Rango complex inh: -1%

What do the screens show for `O=C(c1ccc(N2CCCC2=O)cc1)N1CCN(c2ccc(Cl)cc2)CC1`?
Rango dissoc inh: inconclusive; Nrf2 activator: 0%; A549 viability: -9%; Nrf2 inh: 18µM*; Rango complex inh: inconclusive

Results for O=C(Nc1ccc(S(=O)(=O)N(Cc2ccccc2)c2ccccc2)cc1)c1ccc([N+](=O)[O-])cc1 ?
Nrf2 activator: 0%; A549 viability: 2%; Nrf2 inh: 11%

How did CCc1nc(C)cn1S(=O)(=O)c1cc(F)ccc1OC do in these assays?
Rango dissoc inh: -10%; Nrf2 activator: 0%[9.22 µM]; A549 viability: 0%; Nrf2 inh: 0%; Rango complex inh: 3%

What do the screens show for `COc1ccc(OC)c(NC(=O)C(C)n2c(=O)c(-c3ccccc3NC(C)=O)nc3ccccc32)c1` (centres undefined)?
Nrf2 activator: 3%; A549 viability: 4%; Nrf2 inh: 20%

How did Cc1sc2ncn(CCC(=O)O)c(=O)c2c1C do in these assays?
Rango dissoc inh: 0%; Nrf2 activator: -1%; A549 viability: -4%; Nrf2 inh: 6%; Rango complex inh: 0%

How did O=C(N/N=C/c1cc2c(cc1[N+](=O)[O-])OCO2)c1ccc2c(c1)OCO2 do in these assays?
Rango dissoc inh: -1%; Nrf2 activator: 0%; A549 viability: 0%; Nrf2 inh: -3%; Rango complex inh: 9%

Results for Cn1cc(C(=O)NCCc2ccc(Cl)cc2)c(=O)c2cc(S(=O)(=O)N3CCOCC3)ccc21 ?
Nrf2 activator: -1%; A549 viability: 2%; Nrf2 inh: -5%

Results for COc1ccc(C2Nc3ccc(Cl)cc3C(=O)N2Cc2ccccc2)cc1COc1ccc(NC(C)=O)cc1 (centres undefined) ?
A549 viability: 0%; Nrf2 inh: inconclusive

What do the screens show for `O=[N+]([O-])c1ccc(Oc2ccc(S(=O)(=O)N3CCOCC3)cc2)cc1`?
Rango dissoc inh: 12%; Nrf2 activator: 1%; A549 viability: -3%; Nrf2 inh: 26µM*; Rango complex inh: -1%

How did CC1=C(C(=O)OC2CCCCCC2)C(c2c(Cl)cccc2Cl)CC(=O)N1 (centres undefined) do in these assays?
Nrf2 activator: -3%; A549 viability: -10%; Nrf2 inh: 21µM*

Results for CCN(CC)c1ccc(/C=N/NC(=O)CNC(=O)C2COc3ccccc3O2)c(O)c1 (centres undefined) ?
Rango dissoc inh: inconclusive; Nrf2 activator: 0%; A549 viability: -14%; Nrf2 inh: 23µM*; Rango complex inh: inconclusive

Results for CC(C)(C)CC(C)(C)NC(=O)/C=C/C(=O)O ?
Rango dissoc inh: inconclusive; Nrf2 activator: 0%; A549 viability: 1%; Nrf2 inh: 0%; Rango complex inh: 1%

Results for COc1cccc(/C=N/NC(=O)C(=O)N/N=C/c2cccc(OC)c2O)c1O ?
Rango dissoc inh: -7%; Nrf2 activator: 1%; A549 viability: -10%; Nrf2 inh: -14%; Rango complex inh: 0%

Results for O=S(=O)(c1ccc(Oc2ncnc3scc(-c4ccccc4)c23)cc1)N1CCOCC1 ?
Rango dissoc inh: 21%; Nrf2 activator: 4%; A549 viability: -5%; Nrf2 inh: 16µM*; Rango complex inh: inconclusive

What do the screens show for `COc1c(O)ccc(/C=N\NC(=O)c2ccc3c(c2)OCO3)c1[N+](=O)[O-]`?
Rango dissoc inh: -1%; Nrf2 activator: 0%; A549 viability: -1%; Nrf2 inh: 12µM*; Rango complex inh: -4%

How did CCOc1ccc(NC(=O)C(=O)NCCc2csc(-c3ccc(F)cc3)n2)cc1 do in these assays?
Nrf2 activator: 0%; A549 viability: 0%

What do the screens show for `CC(Sc1nc(N)c2c3c(sc2n1)CSC(C)(C)C3)C(=O)Nc1ccccc1` (centres undefined)?
Rango dissoc inh: -1%; Nrf2 activator: 4%; A549 viability: inconclusive; Nrf2 inh: 18µM*; Rango complex inh: 0%

How did Nc1nc2cc(Cl)ccc2cc1C(=O)NCCCc1ccccc1 do in these assays?
Nrf2 activator: 4%

What do the screens show for `CCC(C)NC(=O)C(=O)Nc1c2c(nn1-c1ccccc1)CS(=O)(=O)C2` (centres undefined)?
Nrf2 activator: -1%; A549 viability: 1%

What do the screens show for `CCc1c(C)sc(NC(=O)Cc2ccccc2C)c1C(=O)N1CCOCC1`?
Rango dissoc inh: 22%; Nrf2 activator: 0%; A549 viability: 0%; Nrf2 inh: 0%; Rango complex inh: 0%

Results for CCOc1ccc(NC(=O)Cn2c(=O)n(Cc3ccc(C(=O)NCc4ccc(C)cc4)cc3)c(=O)c3ccccc32)cc1 ?
Nrf2 activator: 0%; A549 viability: -14%; Nrf2 inh: 18µM*

How did O=C(NC(Cc1ccccc1)C(=O)N1CCCCC1)c1ccccc1 (centres undefined) do in these assays?
Rango dissoc inh: -9%; Nrf2 activator: -1%; A549 viability: -10%; Nrf2 inh: -8%; Rango complex inh: 2%

What do the screens show for `Cc1cc(C)n(-c2ccc(C(=O)Nc3ccc(C)c(S(=O)(=O)N(C)C)c3)cc2)n1`?
Rango dissoc inh: -9%; Nrf2 activator: 2%; A549 viability: inconclusive; Nrf2 inh: 18µM*; Rango complex inh: 4%

Results for Cc1cccc(CS(=O)(=O)c2ncc(Cl)c(C(=O)Nc3c(C)cccc3C)n2)c1 ?
Rango dissoc inh: -1%; Nrf2 activator: -2%; A549 viability: inconclusive; Nrf2 inh: 15µM*; Rango complex inh: 0%

What do the screens show for `Cc1ccccc1NC(=O)c1sc2nc(-c3ccncc3)ccc2c1N`?
Nrf2 activator: -1%; A549 viability: -8%; Nrf2 inh: 26µM*

Results for COc1ccc(C2=CC(=O)C[C@H](c3ccc(F)cc3)C2)c(OC)c1 ?
Rango dissoc inh: 2%; Nrf2 activator: 0%; A549 viability: 3%; Nrf2 inh: -7%; Rango complex inh: 2%
